Experimental data as given in PubChem BioAssay (NCATS).
Records with an inconclusive call do not appear. Unmarked numbers belong to inactive results. The source made the active and inactive calls. Calls come from the whole dose curve; as a rule, active = well fitted cell-killing curve with a large enough effect; inconclusive = small, poorly fitted or top-dose-only effect, or effect the other way; inactive = no such curve, though single readings can be large or run the other way.

Assay: Quantitative High-Throughput drug screen in 47 multiple myeloma cell lines against the NCATS MIPE library collection: KMS28PE_JCRB cell viability assay (AID 1918983); note: nearly all actives have a fitted effect of over 35% in size
Conditions: KMS28PE multiple myeloma viability, CellTiter-Glo ATP, 48 h; series mostly up to 45.8 µM; viability, % of DMSO control: at the top concentration
Outline: (§1)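 Cells were exposed to library compounds for 48 hours, after which ATP was measured by CellTiter-Glo. Signal was taken as median relative luminescence units.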
Potency is the fitted concentration of half-maximal effect.

SMILES | Potency | viability, % of DMSO control
CC(C)(O)c1cc2nc(-c3cnc(N)nc3)nc(N3CCOCC3)c2s1 | 0.0372 µM (active) | 
CN[C@H]1CCc2cc(OC)c(OC)c(OC)c2-c2ccc(OC)c(=O)cc21 | 0.0019 µM (active) | 
O=C(C=Cc1c(C(=O)O)[nH]c2cc(Cl)cc(Cl)c12)Nc1ccccc1 |  | 125%
CN1CC[C@@H](c2c(O)cc(O)c3c(=O)cc(-c4ccccc4Cl)oc23)[C@@H](O)C1 | 0.132 µM (active) | 
Cc1[nH]c2ccccc2c1CCNCc1ccc(C=CC(=O)NO)cc1 | 0.059 µM (active) | 
CCNC(=O)Nc1ccc2ncc(Nc3ccc(C)cc3)nc2n1 |  | 131%
COc1cccc(Nc2c(C(N)=O)cnc3c(C)cc(S(=O)(=O)c4cccc(C(=O)N(C)C)c4)cc23)c1 |  | 114% [at 23.2 µM]
Cc1cc(Nc2cc(N3CCN(C)CC3)nc(C=Cc3ccccc3)n2)n[nH]1 | 13.6 µM (active) | 
CC(C)[C@H](C(=O)Nc1ccc(C(=O)NO)cc1)c1ccccc1 | 0.833 µM (active) | 
Nc1ccn([C@@H]2O[C@H](CO)[C@H](O)C2(F)F)c(=O)n1 | 0.469 µM (active) | 
CN(C)c1nc(Cc2ccc(NC(=O)c3ccc4ccccc4c3)cc2)nc(Cl)c1CC(=O)O |  | 118%
Cc1ccc(CN2CCNCC2)cc1NC(=O)CNc1ccc(F)c(F)c1 | 20.9 µM (active) | 
CCC1=C[C@@H]2CN(C1)Cc1c([nH]c3ccccc13)[C@@](C(=O)OC)(c1cc3c(cc1OC)N(C)[C@@H]1[C@@](O)(C(=O)OC)[C@H](OC(C)=O)[C@]4(CC)C=CCN5CC[C@]31[C@@H]54)C2 | 0.0209 µM (active) | 
CCCCN1CCC(CNC(=O)c2c3n(c4ccccc24)CCCO3)CC1 | 23.5 µM (active) | 
COC(=O)Nc1nc2ccc(C(=O)c3ccc(F)cc3)cc2[nH]1 | 1.66 µM (active) | 
O=C(CCCCCCC(=O)Nc1ccc([C@H]2O[C@@H](CSc3nc(-c4ccccc4)c(-c4ccccc4)o3)C[C@@H](c3ccc(CO)cc3)O2)cc1)NO | 16.6 µM (active) | 
Nc1ccc(S(=O)(=O)Nc2ncccn2)cc1 |  | 148%

SMILES | Potency | viability, % of DMSO control
CC(=O)Nc1sc2c(c1-c1nc3ccccc3s1)CNC2 | 20.9 µM (active) | 
COc1cc2ncn(-c3cc(OCc4ccccc4C(F)(F)F)c(C(N)=O)s3)c2cc1OC | 16.6 µM (active) | 
CC(O)C1C(=O)N2C(C(=O)O)=C(SC3CNC(C(=O)N(C)C)C3)C(C)C12 (stereo unspecified) |  | 117%
COc1cc2c(Oc3ccc4[nH]c(C)cc4c3F)ncnc2cc1OCCCN1CCCC1 | 20.9 µM (active) | 
COc1cc(-c2nn(C3CCC(N4CCN(C(C)=O)CC4)CC3)c3ncnc(N)c23)ccc1NC(=O)c1cc2ccccc2n1C (stereo unspecified) | 14.8 µM (active) | 
CCCCCN(CCC12CC3CC(CC(C3)C1)C2)C(=O)NCCCc1ccncc1 | 20.9 µM (active) | 
Cc1cn2c(-c3cn[nH]c3)cnc2c(Nc2ccc(C(=O)N3CCNCC3)cc2F)n1 | 18.7 µM (active) | 
COc1c(OCCCN2CCOCC2)ccc2c3n(c(=NC(=O)c4cnc(N)nc4)nc12)CCN3 | 0.0645 µM (active) | 
Cc1c(Cn2c(C)nc3c(C(=O)O)cc(N4CCOCC4)cc32)cccc1C(F)(F)F |  | 119%
NCC(=O)Nc1ccc(-n2nc(C(F)(F)F)cc2-c2ccc3c(ccc4ccccc43)c2)cc1 | 29.6 µM (active) | 
Cc1c(NC(=O)OC[C@@H]2COCCN2)cn2ncnc(Nc3ccc4c(cnn4Cc4cccc(F)c4)c3)c12 | 16.6 µM (active) | 
COc1ccc(CC2c3cc(OC)c(OC)cc3CC[N+]2(C)CCC(=O)OCCCCCOC(=O)CC[N+]2(C)CCc3cc(OC)c(OC)cc3C2Cc2ccc(OC)c(OC)c2)cc1OC (stereo unspecified) |  | 105% [at 5.15 µM]
CS(=O)(=O)c1ccc(-c2cnc(N)c(C(=O)Nc3ccccc3)n2)cc1 |  | 170%
COc1cc(C(=O)NS(=O)(=O)c2ccccc2C)ccc1Cc1cn(C)c2ccc(NC(=O)OC3CCCC3)cc12 | 23.5 µM (active) | 
COc1ccc2c(OCc3nnc4ccc(-c5ccccc5)nn34)ccnc2c1 |  | 156%
CCCn1c(=O)c2[nH]c(-c3cnn(Cc4cccc(C(F)(F)F)c4)c3)nc2n(CC)c1=O |  | 112%

Assay: Quantitative High-Throughput drug screen in 47 multiple myeloma cell lines against the NCATS MIPE library collection: OCIMY7_PLB cell viability assay (AID 1918987); note: nearly all actives have a fitted effect of over 65% in size
Conditions: OCI-MY7 myeloma viability, CellTiter-Glo ATP, 48 h; series mostly up to 45.8 µM; viability (% of DMSO): at the top concentration
Outline: as §1

SMILES | Potency | viability (% of DMSO) [%]
CN[C@H]1CCc2cc(OC)c(OC)c(OC)c2-c2ccc(OC)c(=O)cc21 | 0.001 µM (active) | 
O=C(C=Cc1c(C(=O)O)[nH]c2cc(Cl)cc(Cl)c12)Nc1ccccc1 |  | 187
Cc1[nH]c2ccccc2c1CCNCc1ccc(C=CC(=O)NO)cc1 | 0.0743 µM (active) | 
CCCCN1CCC(CNC(=O)c2c3n(c4ccccc24)CCCO3)CC1 | 3.72 µM (active) | 
COC(=O)Nc1nc2ccc(C(=O)c3ccc(F)cc3)cc2[nH]1 | 0.296 µM (active) | 
O=C(CCCCCCC(=O)Nc1ccc([C@H]2O[C@@H](CSc3nc(-c4ccccc4)c(-c4ccccc4)o3)C[C@@H](c3ccc(CO)cc3)O2)cc1)NO | 8.33 µM (active) | 
COc1cc2ncn(-c3cc(OCc4ccccc4C(F)(F)F)c(C(N)=O)s3)c2cc1OC | 0.332 µM (active) | 
COc1cc2c(Oc3ccc4[nH]c(C)cc4c3F)ncnc2cc1OCCCN1CCCC1 | 6.62 µM (active) | 
CCCCCN(CCC12CC3CC(CC(C3)C1)C2)C(=O)NCCCc1ccncc1 | 16.6 µM (active) | 
Cc1cn2c(-c3cn[nH]c3)cnc2c(Nc2ccc(C(=O)N3CCNCC3)cc2F)n1 | 10.5 µM (active) | 
Cc1c(Cn2c(C)nc3c(C(=O)O)cc(N4CCOCC4)cc32)cccc1C(F)(F)F | 0.264 µM (active) | 
NCC(=O)Nc1ccc(-n2nc(C(F)(F)F)cc2-c2ccc3c(ccc4ccccc43)c2)cc1 | 16.6 µM (active) | 
Cc1c(NC(=O)OC[C@@H]2COCCN2)cn2ncnc(Nc3ccc4c(cnn4Cc4cccc(F)c4)c3)c12 | 0.59 µM (active) | 
COc1ccc(CC2c3cc(OC)c(OC)cc3CC[N+]2(C)CCC(=O)OCCCCCOC(=O)CC[N+]2(C)CCc3cc(OC)c(OC)cc3C2Cc2ccc(OC)c(OC)c2)cc1OC (stereo unspecified) | 4.13 µM (active) | 
Cc1cnc(-c2cnc(NCCNc3ccc(C#N)cn3)nc2-c2ccc(Cl)cc2Cl)[nH]1 | 4.18 µM (active) | 
CS(=O)(=O)c1ccc(-c2cnc(N)c(C(=O)Nc3ccccc3)n2)cc1 | 1.66 µM (active) | 
COc1cc(C(=O)NS(=O)(=O)c2ccccc2C)ccc1Cc1cn(C)c2ccc(NC(=O)OC3CCCC3)cc12 | 14.8 µM (active) | 
COC(=O)Nc1ccc(-c2nc(N3CCOCC3)c3cnn(C4CCN(Cc5cccnc5)CC4)c3n2)cc1 | 23.5 µM (active) | 
